98 molecules from ChEMBL document CHEMBL1201862, “PubChem BioAssay data set” (2004) can be followed below.

Screen size: about 400,000 compounds; about 2,100 (0.53%) were called active. Another 14% or so got no clear call; they are omitted. How the calls were made is not given here. Only a selection was taken, and actives are over-represented in it overall.

In the assay the target is Ataxin-2 (Homo sapiens) (UniProt Q99700). The experiment in a line: qHTS for Inhibitors of ATXN expression. Type of assay: functional. On the technique in general: In qHTS, concentration-response curves come from the screen itself.
Chain of Ataxin-2 (Homo sapiens) (Q99700 whole entry): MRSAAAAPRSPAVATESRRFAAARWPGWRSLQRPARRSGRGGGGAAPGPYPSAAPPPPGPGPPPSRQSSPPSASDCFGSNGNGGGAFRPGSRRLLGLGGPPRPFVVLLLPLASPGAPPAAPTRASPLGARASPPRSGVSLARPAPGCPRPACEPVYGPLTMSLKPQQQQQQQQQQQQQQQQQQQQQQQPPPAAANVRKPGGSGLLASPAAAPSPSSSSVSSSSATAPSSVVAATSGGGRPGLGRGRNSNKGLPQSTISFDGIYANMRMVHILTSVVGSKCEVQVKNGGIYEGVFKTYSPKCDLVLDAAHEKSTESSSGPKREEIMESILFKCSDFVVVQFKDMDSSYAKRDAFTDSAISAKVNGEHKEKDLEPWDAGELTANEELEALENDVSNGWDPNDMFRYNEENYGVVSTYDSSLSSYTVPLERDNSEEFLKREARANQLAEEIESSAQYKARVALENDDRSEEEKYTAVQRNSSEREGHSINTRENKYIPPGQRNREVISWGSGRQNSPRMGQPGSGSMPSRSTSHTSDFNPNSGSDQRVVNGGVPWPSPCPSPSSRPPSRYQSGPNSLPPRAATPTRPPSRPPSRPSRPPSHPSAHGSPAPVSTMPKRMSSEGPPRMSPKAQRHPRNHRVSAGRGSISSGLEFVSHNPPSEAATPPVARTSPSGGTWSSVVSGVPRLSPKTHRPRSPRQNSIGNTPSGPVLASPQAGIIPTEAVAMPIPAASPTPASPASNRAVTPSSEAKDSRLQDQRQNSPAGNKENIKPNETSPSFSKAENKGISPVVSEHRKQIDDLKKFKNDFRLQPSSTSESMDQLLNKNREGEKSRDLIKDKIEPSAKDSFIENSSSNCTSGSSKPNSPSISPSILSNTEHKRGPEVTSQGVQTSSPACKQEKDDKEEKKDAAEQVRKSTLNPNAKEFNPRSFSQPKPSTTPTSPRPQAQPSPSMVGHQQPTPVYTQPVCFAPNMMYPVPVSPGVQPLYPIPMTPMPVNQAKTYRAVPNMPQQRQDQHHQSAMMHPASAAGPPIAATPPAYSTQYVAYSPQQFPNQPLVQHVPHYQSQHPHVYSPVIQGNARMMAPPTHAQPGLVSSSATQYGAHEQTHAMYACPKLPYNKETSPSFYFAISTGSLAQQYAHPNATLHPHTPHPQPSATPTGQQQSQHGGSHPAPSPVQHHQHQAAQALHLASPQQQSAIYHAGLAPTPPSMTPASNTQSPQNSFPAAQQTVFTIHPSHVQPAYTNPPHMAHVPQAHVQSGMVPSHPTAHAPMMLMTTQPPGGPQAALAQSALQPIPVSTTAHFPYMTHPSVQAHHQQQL
Consider `O=C(Nc1cc[n+](-c2nc3ccccc3nc2[N-]S(=O)(=O)c2ccccc2)cc1)c1cccs1`, for which the Potency result was “inactive”.
As for `CC(C)(C)c1ccc(C(=O)NNc2ncccc2-n2cccc2)cc1`, the Potency entry is “inactive”.
In the case of `O=[N+]([O-])c1ccc(/C=[N+](\[O-])[C@@H]2CCCC[C@@H]2/[N+]([O-])=C/c2ccc([N+](=O)[O-])o2)o1` it was 42.3 µM (active).
Turning to `Fc1ccc(N2N=C(c3cccs3)CC2c2ccccc2)cc1` (stereo not drawn), the Potency entry was “inactive”.
With `Cc1noc(C)c1COc1ccc(C(=O)OCC(=O)Nc2ccc(S(N)(=O)=O)cc2)cc1` the entry was “inactive”; with `CC(CCc1ccco1)NC(=O)Cn1ncc2c(=O)oc3ccccc3c21` (stereo not drawn), “inactive”.
Turning to `C=CCOc1ccccc1CN(C(=O)CCl)c1ccc2c(c1)OCO2`, the Potency was 39.8 µM (active).
In the case of `O=c1c(-c2nc3ccccc3s2)cccn1Cc1ccc(Cl)c(Cl)c1` it was “inactive”.
For the molecule `Cc1cccc(NC(=O)c2[nH]cnc2C(=O)N[C@@H](Cc2ccccc2)C(=O)OC(C)(C)C)c1`, the Potency is 39.8 µM (active).
On to `O=c1nc2n(CCO)c3ccccc3cc-2c(=O)[nH]1`, for which the Potency entry is “inactive”.
Take `CCOc1ccc(NC(=O)Cc2cccc3ccccc23)c([N+](=O)[O-])c1`: the Potency result is “inactive”.
In the case of `CC(=O)Nc1ccc(NC(=O)C(C)OC(=O)CCSc2ccccc2Cl)cc1` (stereo not drawn) it was “inactive”.
In the case of `CC(C)(C)NCC(O)CON=C1c2ccccc2-c2ccccc21` (stereo not drawn) it was “inactive”; in that of `Cn1nc(NC(=O)C(F)(F)F)c2ncc(-c3ccc(Cl)cc3)nc21`, “inactive”.
In the case of `COc1ccc2cc(-c3cc(C(=O)OCC(=O)NC4CCS(=O)(=O)C4)c4ccccc4n3)ccc2c1` (stereo not drawn) it was “inactive”; in that of `CN(CC(=O)Nc1ccccc1Cl)C(=O)CN1C(=O)NC(c2ccccc2)(c2ccccc2)C1=O`, “inactive”.
Take `CCCS(=O)(=O)c1nnnn1-c1cccc(OC)c1`: the Potency is 35.5 µM (active).
In the case of `COc1ccc(CN2CCCC(C(=O)N3CCCCC3)C2)cc1` (stereo not drawn) it was “inactive”; in that of `Cc1ccc(Sc2c([N+](=O)[O-])c(=O)n(C)c3ccccc23)cc1`, 28.2 µM (active).
In the case of `CNc1snc(C)c1C(=O)OCC(=O)N(C)c1ccccc1` it was “inactive”.
On to `COc1ccc(OC)c(/C=C2\Oc3cc(OCC(=O)N4CC(O)C[C@H]4C(=O)O)ccc3C2=O)c1` (stereo partly drawn), for which the Potency entry is “inactive”.
Consider `O=C(c1cccs1)N1CCN(C(=O)c2cccs2)C1=S`, for which the Potency is 39.8 µM (active).
`COc1ccc(C(=O)c2c(N)sc3c2CCN(C(=O)OC(C)(C)C)C3)cc1`: the Potency entry was “inactive”.
Take `CCOc1cc(C2C3=C(CCCC3=O)N(CCC(=O)O)C3=C2C(=O)CCC3)ccc1OS(=O)(=O)c1ccc(C)cc1`: the Potency entry was “inactive”.
With `COc1cc(/C=C2\C(=N)N3N=C(S(C)(=O)=O)SC3=NC2=O)ccc1OCCOc1ccccc1C` the entry was “inactive”; with `CCc1ccc(N(C(=O)c2snc(C(N)=O)c2N)C(C(=O)NC2CCCC2)c2ccncc2)cc1` (stereo not drawn), “inactive”; with `COc1ccc(-n2nc3c(N4CCCC(C(=O)NCc5cccc(F)c5)C4)nnc(C)c3c2C)cc1` (stereo not drawn), 20 µM (active).
With `CCOC(=O)C1CCN(Cc2nc3ccc([N+](=O)[O-])cc3c(=O)n2-c2ccc(OC)cc2OC)CC1` the entry was “inactive”; with `CC(=O)Nc1cccc(-c2ccnc3c2CC(C(=O)Nc2ccc(F)c(Cl)c2)O3)c1` (stereo not drawn), 22.4 µM (active).
Turning to `Cc1cccn2c(=O)c3cc(C(=O)NCC4CCCO4)c(=N)n(CCc4ccccc4)c3nc12` (stereo not drawn), the Potency entry is “inactive”.
As to `C[C@H](CO)N1C[C@H](C)[C@@H](CN(C)C(=O)Nc2ccccc2)Oc2c(NC(=O)Nc3ccc(C(F)(F)F)cc3)cccc2C1=O`, the Potency is 39.8 µM (active).
With `N#C/C(=C(/O)C(Cl)(Cl)Cl)c1nc2ccccc2[nH]1`, the Potency entry is “inactive”.
In the case of `CCN(C(=O)c1cc2c(=O)n3ccccc3nc2s1)C1CCCCC1` it was “inactive”; in that of `CCOC(=O)c1nc(S(C)(=O)=O)ncc1Cl`, 39.8 µM (active).
Turning to `COCc1cc(C)nc2sc(C(=O)Nc3ccccc3OC)c(N)c12`, the Potency result is “inactive”.
In the case of `CC1CCN(CCCNC(=O)c2cc3c(Cl)nc4ccccc4c3s2)CC1` it was 39.8 µM (active).
Consider `CCCCn1c(NC(=O)c2ccco2)c(S(=O)(=O)c2ccc(C)cc2)c2nc3ccccc3nc21`, for which the Potency entry is “inactive”.
In the case of `O=C(N/N=C/c1c(O)ccc2ccccc12)c1[nH]ncc1Br` it was “inactive”; in that of `Cc1cc(N2CCN(C)CC2)nc2ccc(NC(=O)CCC3CCCC3)cc12`, “inactive”; in that of `CCCCC[C@@H](/C=C/C1C(=O)C=C[C@H]1C/C=C\CCCC(=O)OC)OC(C)=O` (stereo partly drawn), 35.5 µM (active).
For the molecule `O=C(CSc1nc2ccccc2n1Cc1ccc(Cl)cc1)N/N=C/c1ccc(C(=O)O)cc1`, the Potency result was “inactive”.
Turning to `NC(=S)c1cc2cc(Cl)ccc2oc1=O`, the Potency result is “inactive”.
On to `Cc1ccc(/C=C2\SC(=S)N(CCC(=O)NNC(=O)c3ccncc3)C2=O)cc1`, for which the Potency result is “inactive”.
With `NC(=O)CC(NC(=O)Cc1cccc2ccccc12)c1ccc(NCCOc2ccccc2)c([N+](=O)[O-])c1` (stereo not drawn) the figure was 17.8 µM (active); with `CCOC(=O)C1CCN(S(=O)(=O)c2ccc3c4c(cccc24)C(=O)N3)CC1`, “inactive”.
In the case of `Fc1ccc2cnc(-c3ccccc3)c(-c3cc(C(F)(F)F)cc(C(F)(F)F)c3)c2c1`, the Potency is 35.5 µM (active).
`O=c1cc(CSc2nc(O)c3ccccc3n2)c2ccc(O)cc2o1`: the Potency result was “inactive”.
In the case of `CC(=O)NC1=NC(=O)/C(=C/c2cc(C)n(-c3cccc(C(=O)O)c3)c2C)S1` it was “inactive”; in that of `COc1ccc(NC(=O)C2=CN3CCS(=O)(=O)N=C3C=C2)c(OC)c1`, “inactive”.
With `Nc1ccc(N=Nc2ccc(O)cc2)c(N)n1`, the Potency was 21.2 µM (active).
`Cc1cccc(NS(=O)(=O)c2ccc(C)c(C(=O)NC3CCN(Cc4ccccc4)CC3)c2)c1`: the Potency entry is “inactive”.
With `C/C(=N\NC(=O)COc1ccc([N+](=O)[O-])cc1)c1ccco1` the entry was “inactive”.
With `COc1ccc(-c2c/c(=N\c3nc(-c4ccccc4)c(C)s3)c3ccccc3o2)cc1O`, the Potency was 31.6 µM (active).
As for `COc1c(C)cc(Br)cc1C(=O)Nc1ccccc1N1CCN(C(=O)c2ccccc2)CC1`, the Potency result is “inactive”.
Consider `O=C(CCl)N1CCCC1c1ccc2c(c1)OCCO2` (stereo not drawn), for which the Potency was 35.5 µM (active).
In the case of `Cc1ccc(O)c(NC(=S)NC(=O)c2ccc(-c3ccc(Cl)cc3)o2)c1` it was 22.4 µM (active).
As to `COc1cc(/C=N/Nc2nc(-c3ccc(S(=O)(=O)N(C)C)cc3)cs2)ccc1O`, the Potency is 35.5 µM (active).
For `Cc1c(CCOC(=O)C23CC4CC(CC(C4)C2)C3)sc[n+]1CC#N`, the Potency was 31.6 µM (active).
In the case of `COc1cccc(NC(=O)CSc2c3c(nc4ccccc24)CCCC3)c1` it was 35.5 µM (active); in that of `O=C(CSc1nnc2ccc(-c3ccccn3)nn12)Nc1cccc(F)c1`, “inactive”; in that of `c1ccc(-c2nnc(SCC3CCCCO3)nc2-c2ccccc2)cc1` (stereo not drawn), “inactive”.
In the case of `Cc1cccn2c(=O)c3cc(C(=O)NCc4ccco4)c(=N)n(C4CCCCC4)c3nc12` it was “inactive”; in that of `CC(=O)NC(Cc1ccccc1C)C(=O)NC1CCN(C(=O)NCc2ccccc2)CC1` (stereo not drawn), “inactive”; in that of `Cn1cnnc1SCC(=O)Nc1cccc(S(=O)(=O)N2CCOCC2)c1`, “inactive”.
With `COc1cc2nc(/C=C/c3cc(OC)c(OC)c(OC)c3)sc2cc1SC` the entry was “inactive”; with `CCN1C(=O)CC(c2ccccc2)N(C2CCCC2)c2nc(Nc3ccc(C(=O)NC4CCN(C)CC4)cc3OC)ncc21` (stereo not drawn), 25.1 µM (active).
With `COc1ccccc1C1CCCN1Cc1nc(-c2ccc(C)s2)oc1C` (stereo not drawn), the Potency result is “inactive”.
For `CSc1c(C#N)c(O)nc2c1CCc1ccccc1-2`, the Potency entry is “inactive”.
On to `COc1ccc(C(=O)/C=C/C(=O)N(CC(=O)NCCC(C)C)Cc2cccs2)c(O)c1`, for which the Potency is 31.6 µM (active).
With `O=C(/C=C/c1cccc(Cl)c1)OCC(=O)c1ccc[nH]1` the entry was “inactive”; with `N#Cc1ccc(C(=O)OCC(=O)Nc2cccnc2Cl)cc1`, “inactive”.
`Cc1cccc(NC(=O)CSc2cccc3cccnc23)c1`: the Potency was 44.7 µM (active).
In the case of `COc1ccc(CN(C(=O)c2snc(C(N)=O)c2N)C(C)C(=O)NCc2ccc(F)cc2)cc1` (stereo not drawn) it was “inactive”; in that of `COc1ccc(Br)cc1/C=C/C(=O)NC(=S)Nc1ccc(Cl)c(C(=O)O)c1`, “inactive”; in that of `CC1CCCc2sc3ncn(N)c(=N)c3c21` (stereo not drawn), “inactive”.
In the case of `O=C(C=Cc1cccnc1)c1ccccc1` it was 39.8 µM (active).
With `Cc1ccc(/C=N/n2c(S)nnc2-c2ccccn2)o1` the entry was “inactive”; with `COc1ccc(NC(=O)c2ccc(NC(=O)CN3CCN(c4ccc(O)cc4)CC3)cc2)cc1`, 31.6 µM (active).
With `CCCCC(=O)NC(c1ccco1)c1cc(Cl)c2cccnc2c1O` (stereo not drawn), the Potency result is “inactive”.
Take `COC(=O)c1ccsc1NC(=O)c1cccc(OC)c1`: the Potency entry is “inactive”.
For the molecule `CCC(CC)COC(=O)C1=C(C)NC(=O)NC1c1ccc([N+](=O)[O-])cc1` (stereo not drawn), the Potency entry was “inactive”.
In the case of `COC(=O)c1ccc(C)c(NC(=O)CSc2nc3nc(O)cc(O)c3s2)c1` it was “inactive”.
In the case of `O=C(/C(=C/c1ccc(Cl)cc1)c1nc2ccccc2[nH]1)c1ccccc1` it was 39.8 µM (active); in that of `CC(C)(C)NC(=O)C(c1ccc(-c2ccccc2)cc1)N(C[C@H]1CC[C@@H]([C@@H]2CC[C@H](CO)O2)O1)C(=O)c1ccc(-c2ccccc2)cc1` (stereo partly drawn), 35.5 µM (active); in that of `COc1ccc(-n2nc3ccc(N)cc3n2)cc1`, “inactive”.
With `CC(C)C(=O)Nc1ccc(C(=O)N/N=C/c2cc(Br)cc(Br)c2O)cc1` the entry was “inactive”; with `Nc1nnn(CC(=O)N/N=C/c2ccncc2)n1`, “inactive”; with `O=C(CCCCCn1c(=S)[nH]c2ccc(N3CCOCC3)cc2c1=O)NCc1ccccc1Cl`, “inactive”.
As for `CCc1c(C)sc(NC(=O)c2cc(-c3cc(OC)ccc3OC)on2)c1C#N`, the Potency was 22.4 µM (active).
In the case of `Cc1ccc(-n2ncc(C(=O)NCCN3CCc4ccccc4C3)c2C2CCN(C(=O)OC(C)(C)C)CC2)c(C)c1` it was 20 µM (active); in that of `CCOc1cc(C(N)=O)cc(Br)c1OCc1ccccc1`, “inactive”; in that of `CC(C)(O)C#Cc1ncc(C(F)(F)F)cc1Cl`, “inactive”.
In the case of `CCOc1ccc2nc(NCCCNS(=O)(=O)c3ccc(F)cc3)c(C#N)cc2c1` it was “inactive”; in that of `O=C(O)CC1SC(N/N=C/C2CC=CCC2)=NC1=O` (stereo not drawn), “inactive”; in that of `CCOc1ccc(NC(=O)c2cc3ccccc3cc2O)cc1`, “inactive”.
Consider `Cc1csc(Nc2ccc(Cl)cc2)[n+]1-c1ccc(Cl)cc1`, for which the Potency entry is “inactive”.
For the molecule `Cc1cc(OCCn2c(C3CC(=O)N(Cc4ccc(F)cc4)C3)nc3ccccc32)ccc1Cl` (stereo not drawn), the Potency is 39.8 µM (active).
With `O=C(CC1C(=O)NCCN1C(=O)Nc1ccc(F)cc1)Nc1ccc(F)cc1` (stereo not drawn) the entry was “inactive”.
